Experiment [1] has as its target Aryl hydrocarbon receptor (Homo sapiens) (UniProt P35869). The experiment in a line: qHTS assay to identify small molecule that activate the aryl hydrocarbon receptor (AhR) signaling pathway (AID 743085).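 Also: HG2L7.5c1 human HepG2 liver cells with stably integrated DRE-driven firefly reporter; series mostly up to about 70 µM; nearly all actives have a fitted effect of over 15% in size.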 The procedure, abridged: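 Steps: seed HepG2-AhR-luc cells; allow 5 h at 37C; pin-transfer test compound or vehicle; incubate 24 h at 37C; add viability dye (30 min, 37C) and read fluorescence; add luciferase substrate (30 min, RT) and read luminescence.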
In general terms: In qHTS, concentration-response curves come from the screen itself.

Experiment [2] in a line: qHTS assay to identify small molecule that activate the aryl hydrocarbon receptor (AhR) signaling pathway - cell viability counter screen (AID 743086).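 Also: HepG2 liver cells carrying the AhR DRE luciferase reporter; series mostly up to about 70 µM; nearly all actives have a fitted effect of over 45% in size.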 The procedure, abridged:
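HepG2-AhR-luc (HG2L7.5c1) cells, 4000/well, were preincubated 5 h at 37C, exposed to compound in qHTS format for 24 hr at 37C, then given CellTiter-Fluor for 30 min; viability was read as fluorescence in the reporter wells.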

Experiment [3] deals with Peroxisome proliferator-activated receptor gamma (Homo sapiens) (UniProt P37231). As to the kind of experiment: qHTS assay to identify small molecule agonists of the peroxisome proliferator-activated receptor gamma (PPARg) signaling pathway (AID 743094; active = well fitted activation curve with a large enough effect in the signal ratio in the repeat runs, not every such curve was filed as active; the % refers to the signal ratio). Put shortly: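 Reporter activation was scored by fluorescence of cleaved LiveBLAzer B/G substrate (1 h, room temperature) in PPARg-bla HEK293H cells previously treated 17 h at 37C with DMSO-dissolved compounds.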

For experiment [4] the target is unchanged. The experiment in a line: qHTS assay to identify small molecule antagonists of the peroxisome proliferator-activated receptor gamma (PPARg) signaling pathway (AID 743191; calls by dose curve; also: series mostly up to about 63 µM; nearly all actives have a fitted effect of over 30% in size). Put shortly: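 GeneBLAzer PPARg UAS-bla HEK293H cells carrying a UAS-driven beta-lactamase reporter were plated at 3000 cells/well, preincubated 5 h at 37C, then given compound for 17 h at 37C; LiveBLAzer B/G FRET substrate was read after 1 h at room temperature.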

Experiment [5] is described as follows: qHTS assay to identify small molecule antagonists of the peroxisome proliferator-activated receptor gamma (PPARg) signaling pathway - cell viability counter screen (AID 743194). Also: nearly all actives have a fitted effect of over 55% in size. Put shortly:
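PPARg-UAS-bla HEK293H cells were plated, rested 5 h at 37 C, then treated with compounds plus rosiglitazone (50 nM final) for 17 h at 37 C; viability was then read by CellTiter-Glo luminescence after 30 min at room temperature.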

The nature of experiment [6]: qHTS assay for small molecule agonists of the antioxidant response element (ARE) signaling pathway (AID 743202; active = well fitted activation curve with a large enough effect in the signal ratio in the repeat runs, not every such curve was filed as active; the % refers to the signal ratio). Put shortly: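 Following a 16 h, 37 C exposure of reporter HepG2 cells (ARE-driven beta-lactamase, 2,000 cells/well) to compounds, FRET substrate was applied for 2 h at room temperature and fluorescence intensity recorded.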
Experiment [7] can be described thus: qHTS assay for small molecule activators of the heat shock response signaling pathway - cell viability counter screen (AID 743209). Also: nearly all actives have a fitted effect of over 50% in size. The procedure, abridged:
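Viability of HSE-bla HeLa cells is measured with CellTiter-Glo in the wells already used for the reporter read. Compound exposure lasts 5 h at 37 C, and luminescence is read after 30 min at room temperature.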

The nature of experiment [8]: qHTS assay for small molecule activators of the heat shock response signaling pathway (AID 743210; active = well fitted activation curve with a large enough effect in the signal ratio in the repeat runs, with a control signal flat, not every such curve was filed as active; the % refers to the signal ratio; also: series mostly up to about 63 µM). The procedure, abridged: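 Heat shock element–beta-lactamase HeLa reporter cells; qHTS with compounds for 5 h at 37 C; detection by FRET substrate fluorescence after 2.5 h at RT.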
Experiment [9] addresses Peroxisome proliferator-activated receptor delta (Homo sapiens) (UniProt Q03181). As to the kind of experiment: qHTS assay to identify small molecule agonists of the peroxisome proliferator-activated receptor delta (PPARd) signaling pathway (AID 743212; calls by dose curve). Put shortly: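 Beta-lactamase reporter read by fluorescence (LiveBLAzer B/G FRET, 2 h, room temperature). Test agents, in DMSO, incubated at 37 C with PPARd-bla HEK293H cells.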

A short description of experiment [10]: qHTS assay to identify small molecule antagonists of the peroxisome proliferator-activated receptor delta (PPARd) signaling pathway - cell viability counter screen (AID 743213). Also: nearly all actives have a fitted effect of over 50% in size. The procedure, abridged: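 HEK293H cells with the PPARd UAS-bla reporter, co-treated 17 h at 37 C with compounds and L165041 (300 nM final), were lysed with CellTiter-Glo. Luminescence indicated viable cell content.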

Experiment [11] deals with Peroxisome proliferator-activated receptor delta (Homo sapiens) (UniProt Q03181). As to the kind of experiment: qHTS assay to identify small molecule antagonists of the peroxisome proliferator-activated receptor delta (PPARd) signaling pathway (AID 743215; active = well fitted inhibition curve with a large enough effect in the signal ratio in the repeat runs, not every such curve was filed as active; the % refers to the signal ratio;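 also: cells stimulated with agonist L165041 at 300 nM final during compound exposure; series mostly up to about 62 µM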). Put shortly:
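Plated HEK293H PPARd-bla cells rested 5 h at 37 C and 5% CO2. Compound, then agonist L165041 at 300 nM final, was added; 17 h at 37 C followed. Substrate loading, 2 h room temperature, fluorescence measured.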

Experiment [12] is described as follows: qHTS assay to identify small molecule agonists of the farnesoid-X-receptor (FXR) signaling pathway - cell viability counter screen (AID 743218). Also: nearly all actives have a fitted effect of over 45% in size. Also: potency is read from the fitted curve at half-maximal effect. Put shortly:
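Viability of FXR-bla HEK 293T cells is measured by ATP-based CellTiter-Glo luminescence following 16 h compound treatment at 37 C and a prior 2 h room-temperature beta-lactamase substrate step.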

Experiment [13] is described as follows: qHTS assay to identify small molecule antagonists of the farnesoid-X-receptor (FXR) signaling pathway - cell viability counter screen (AID 743221; active = well fitted cell-killing curve with a large enough effect in the repeat runs, not every such curve was filed as active; also: nearly all actives have a fitted effect of over 50% in size). The procedure, abridged:
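Quantitative HTS of the Tox21 10K library run in parallel with the beta-lactamase reporter read. HEK 293T cells carrying a UAS-driven bla reporter got compound and 50 uM CDCA (final) for 16 h; ATP-based luminescence followed.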

The target of experiment [14] is Vitamin D3 receptor (Homo sapiens) (UniProt P11473). The experiment in a line: qHTS assay to identify small molecule agonists of the vitamin D receptor (VDR) signaling pathway (AID 743222; calls by dose curve). The procedure, abridged: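 Fluorescence from cleaved LiveBLAzer B/G FRET substrate served as readout. VDR-bla cells had been treated 16 h at 37C with test compounds in DMSO, following a 4 h settling period, and substrate was loaded for 2 h at RT.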

Experiment [15] is described as follows: qHTS assay to identify aromatase inhibitors - cell viability counter screen (AID 743084).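 Also: cells stimulated with testosterone during compound exposure; nearly all actives have a fitted effect of over 55% in size.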
Experiment [16] is described as follows: qHTS assay for small molecule agonists of the antioxidant response element (ARE) signaling pathway - cell viability counter screen (AID 743203; calls by dose curve; also: nearly all actives have a fitted effect of over 55% in size). The procedure, abridged: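 Viability counter screen: stably transfected ARE-bla HepG2 line, 16 hrs compound exposure at 37C/5% CO2, ATP-based CellTiter-Glo luminescence measured in the reporter wells.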
A short description of experiment [17]: qHTS assay to identify small molecule agonists of the peroxisome proliferator-activated receptor delta (PPARd) signaling pathway - cell viability counter screen (AID 743211). Also: nearly all actives have a fitted effect of over 55% in size. The procedure, abridged:
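Viability of GeneBLAzer PPARd UAS-bla HEK293H cells was assessed after 17 h compound incubation at 37C, using CellTiter-Glo reagent added after the reporter read and luminescence recorded 30 min later.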

In experiment [18] the target is Bile acid receptor (Homo sapiens) (UniProt Q96RI1). As to the kind of experiment: qHTS assay to identify small molecule antagonists of the farnesoid-X-receptor (FXR) signaling pathway (AID 743217; active = well fitted inhibition curve with a large enough effect in the signal ratio in the repeat runs, not every such curve was filed as active; the % refers to the signal ratio). The procedure, abridged:
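Screen of the Tox21 10K library in quantitative HTS format using FXR-UAS-bla HEK 293T reporter cells. Agonist chenodeoxycholic acid, 50 uM final, added with compounds; 16 h incubation at 37 °C; beta-lactamase FRET fluorescence measured.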

Experiment [19] has the same target. The experiment in a line: qHTS assay to identify small molecule agonists of the farnesoid-X-receptor (FXR) signaling pathway (AID 743220; active = well fitted activation curve with a large enough effect in the signal ratio in the repeat runs, not every such curve was filed as active; the % refers to the signal ratio). Put shortly: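 FXR-UAS-bla HEK 293T cells carrying a UAS-driven beta-lactamase reporter were plated for 5 h at 37C/5% CO2, then exposed to DMSO-dissolved Tox21 10K compounds for 16 h at 37C. A LiveBLAzer B/G FRET substrate was loaded for 2 h at room temperature before fluorescence reading.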

Experiment [20] deals with Vitamin D3 receptor (Homo sapiens) (UniProt P11473). The experiment in a line: qHTS assay to identify small molecule antagonists of the vitamin D receptor (VDR) signaling pathway (AID 743223; active = well fitted inhibition curve with a large enough effect in the signal ratio in the repeat runs, not every such curve was filed as active; the % refers to the signal ratio). The procedure, abridged:
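Fluorescence from LiveBLAzer B/G FRET substrate, read after 2 h at room temperature, reflects beta-lactamase reporter activity in VDR-bla cells treated 16 h at 37C with compounds and agonist 1alpha,25-dihydroxyvitamin D3 (3 nM final).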

Records with an inconclusive call do not appear. Unmarked numbers belong to inactive results. The source made the active and inactive calls. Unless noted, calls follow the shape of the dose curve; as a rule, active = well fitted curve in the direction sought with a large enough effect in the repeat runs; inconclusive = weak or mixed curves; inactive = no such curve, though single readings can be large; an effect the other way counts as inactive or inconclusive.

Sequence of Aryl hydrocarbon receptor (Homo sapiens) (P35869 whole entry, looked up): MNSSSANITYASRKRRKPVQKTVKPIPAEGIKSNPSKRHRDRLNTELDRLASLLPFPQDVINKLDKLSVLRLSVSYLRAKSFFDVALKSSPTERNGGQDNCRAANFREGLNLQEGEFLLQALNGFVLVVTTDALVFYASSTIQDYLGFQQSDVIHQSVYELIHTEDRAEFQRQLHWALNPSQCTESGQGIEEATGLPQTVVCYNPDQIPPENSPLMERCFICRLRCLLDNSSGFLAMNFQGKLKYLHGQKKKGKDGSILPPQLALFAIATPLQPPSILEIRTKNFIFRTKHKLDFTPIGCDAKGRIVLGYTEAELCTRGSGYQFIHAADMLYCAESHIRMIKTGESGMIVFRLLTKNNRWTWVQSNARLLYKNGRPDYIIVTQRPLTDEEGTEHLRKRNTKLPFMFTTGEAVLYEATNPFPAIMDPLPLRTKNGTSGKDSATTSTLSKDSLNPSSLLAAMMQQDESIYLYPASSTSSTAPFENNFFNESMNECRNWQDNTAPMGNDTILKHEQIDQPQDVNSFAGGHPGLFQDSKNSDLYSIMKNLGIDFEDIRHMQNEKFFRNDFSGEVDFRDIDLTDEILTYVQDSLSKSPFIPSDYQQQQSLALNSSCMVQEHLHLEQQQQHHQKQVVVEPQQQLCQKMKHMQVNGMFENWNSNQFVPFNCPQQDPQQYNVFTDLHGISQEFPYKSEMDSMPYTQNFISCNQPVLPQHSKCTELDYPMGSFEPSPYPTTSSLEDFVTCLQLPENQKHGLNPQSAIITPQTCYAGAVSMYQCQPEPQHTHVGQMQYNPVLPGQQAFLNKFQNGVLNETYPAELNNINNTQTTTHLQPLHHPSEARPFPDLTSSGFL
Sequence of Peroxisome proliferator-activated receptor gamma (Homo sapiens) (P37231 whole entry, looked up): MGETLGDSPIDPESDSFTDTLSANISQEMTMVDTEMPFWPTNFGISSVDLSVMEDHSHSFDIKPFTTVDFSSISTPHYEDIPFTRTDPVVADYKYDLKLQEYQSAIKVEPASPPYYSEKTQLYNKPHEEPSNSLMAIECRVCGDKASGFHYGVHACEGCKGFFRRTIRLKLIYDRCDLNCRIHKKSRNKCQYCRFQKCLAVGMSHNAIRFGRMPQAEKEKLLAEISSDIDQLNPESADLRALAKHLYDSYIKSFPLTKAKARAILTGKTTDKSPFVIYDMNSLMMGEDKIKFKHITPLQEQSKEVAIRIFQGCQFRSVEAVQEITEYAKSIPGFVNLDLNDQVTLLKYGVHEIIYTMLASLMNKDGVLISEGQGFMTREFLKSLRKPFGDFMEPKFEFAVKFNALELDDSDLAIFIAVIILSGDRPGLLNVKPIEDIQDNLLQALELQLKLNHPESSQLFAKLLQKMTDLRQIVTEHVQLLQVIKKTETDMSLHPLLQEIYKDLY
Sequence of Bile acid receptor (Homo sapiens) (Q96RI1 whole entry, looked up): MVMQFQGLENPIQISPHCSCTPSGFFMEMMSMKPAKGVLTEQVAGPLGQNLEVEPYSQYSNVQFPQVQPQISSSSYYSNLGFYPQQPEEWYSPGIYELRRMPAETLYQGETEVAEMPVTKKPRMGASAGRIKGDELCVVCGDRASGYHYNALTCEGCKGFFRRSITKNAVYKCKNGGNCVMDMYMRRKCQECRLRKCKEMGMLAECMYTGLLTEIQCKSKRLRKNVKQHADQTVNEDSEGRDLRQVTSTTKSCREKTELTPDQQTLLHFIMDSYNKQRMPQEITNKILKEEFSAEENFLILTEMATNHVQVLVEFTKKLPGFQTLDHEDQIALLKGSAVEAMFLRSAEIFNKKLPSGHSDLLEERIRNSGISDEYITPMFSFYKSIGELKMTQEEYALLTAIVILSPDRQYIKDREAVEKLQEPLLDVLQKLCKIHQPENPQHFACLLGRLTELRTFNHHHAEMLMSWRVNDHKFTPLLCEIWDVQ
Sequence of Peroxisome proliferator-activated receptor delta (Homo sapiens) (Q03181 whole entry, looked up): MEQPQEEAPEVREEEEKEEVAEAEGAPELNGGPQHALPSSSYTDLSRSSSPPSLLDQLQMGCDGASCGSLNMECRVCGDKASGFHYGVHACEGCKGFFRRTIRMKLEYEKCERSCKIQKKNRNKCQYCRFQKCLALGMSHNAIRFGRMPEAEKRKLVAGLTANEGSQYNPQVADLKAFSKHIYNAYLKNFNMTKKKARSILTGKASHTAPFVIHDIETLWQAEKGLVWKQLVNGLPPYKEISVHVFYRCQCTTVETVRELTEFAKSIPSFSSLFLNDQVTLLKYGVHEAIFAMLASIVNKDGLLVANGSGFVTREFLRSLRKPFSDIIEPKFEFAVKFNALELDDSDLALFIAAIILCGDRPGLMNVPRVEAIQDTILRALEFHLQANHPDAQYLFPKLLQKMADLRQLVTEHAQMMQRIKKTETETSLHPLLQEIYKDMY
Sequence of Vitamin D3 receptor (Homo sapiens) (P11473 whole entry, looked up): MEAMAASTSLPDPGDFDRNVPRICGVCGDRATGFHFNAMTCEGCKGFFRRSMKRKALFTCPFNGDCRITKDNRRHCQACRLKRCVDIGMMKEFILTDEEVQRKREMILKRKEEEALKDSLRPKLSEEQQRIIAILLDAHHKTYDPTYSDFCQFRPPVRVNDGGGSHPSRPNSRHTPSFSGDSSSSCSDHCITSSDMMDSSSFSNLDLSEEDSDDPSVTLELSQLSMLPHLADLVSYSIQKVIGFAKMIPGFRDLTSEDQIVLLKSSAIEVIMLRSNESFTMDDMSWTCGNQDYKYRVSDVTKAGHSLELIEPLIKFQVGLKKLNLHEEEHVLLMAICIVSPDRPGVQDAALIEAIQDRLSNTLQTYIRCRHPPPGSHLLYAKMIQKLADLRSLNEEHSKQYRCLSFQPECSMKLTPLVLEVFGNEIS

`CC(=O)N(CC(O)CO)c1c(I)c(C(=O)NCC(O)CO)c(I)c(C(=O)NCC(O)CO)c1I` (stereo not given): the Potency entry in experiment [1], in [2], in [4], in experiment [6] and in experiment [12] was “inactive” throughout. For the same molecule, the molecule was called inactive in [3], in [5], in experiment [7], in experiment [8], in [9] and in experiment [10]. For the same molecule, the molecule was called inactive in [11], in experiment [13] and in experiment [14].
With `N#CCCOCCOCCC#N`, the Potency result in [15], in [2], in experiment [6] and in experiment [12] was “inactive” throughout. For the same molecule, the result in experiment [5], in experiment [16], in experiment [7], in [8], in experiment [17] and in experiment [9] was inactive. In addition, the call in experiment [10], in experiment [11], in experiment [18], in [19], in experiment [13] and in [14] was inactive. The molecule was classed as inactive in [20].
On to `CCN(CC)C(=O)C1CN2CCc3cc(OC)c(OC)cc3C2CC1OC(C)=O` (stereo not given), for which the call in [5], in [16], in experiment [7], in experiment [8], in [17] and in [9] was inactive. Further, the molecule was classed as inactive in [10], in experiment [11], in [18], in [19] and in experiment [13]. Besides, the Potency result in experiment [6] was “inactive”. Moreover, in [12], the Potency is 237 nM (active).
For the molecule `Nc1nc(=O)n([C@@H]2O[C@H](CO)[C@@H](O)[C@@H]2F)cc1I`, the molecule was classed as inactive in [5], in experiment [16], in experiment [7], in experiment [8], in [17] and in experiment [9]. For the same molecule, the outcome in [10], in experiment [11], in experiment [13] and in experiment [20] was inactive. Moreover, the Potency entry in experiment [6] was “inactive”.
Take `CCOC(=O)CC#N`: the Potency entry in experiment [1], in experiment [2], in [4], in [6] and in [12] was “inactive” each time. The call in experiment [3], in [5], in experiment [7], in experiment [8], in experiment [17] and in [9] was inactive. The molecule was called inactive in [10], in [11], in [18], in experiment [19] and in [13].
As to `CCCCCCCC/C=C\CCCCCCCC(=O)OC[C@@H](O)[C@H]1OC[C@H](O)[C@H]1O`, the Potency entry in [15], in [2] and in experiment [12] was “inactive” each time. Further, the result in [16], in experiment [7], in [8], in experiment [17], in [9] and in experiment [10] was inactive. Also, the outcome in experiment [11], in experiment [13], in [14] and in experiment [20] was inactive.
As to `CC(=O)c1ccc(OCC(=O)N2CCCCC2)cc1`, the Potency result in experiment [15], in [2], in [4], in experiment [6] and in experiment [12] was “inactive” in each case. The molecule was called inactive in experiment [5], in experiment [16], in experiment [7], in experiment [8], in experiment [17] and in experiment [9]. Moreover, the molecule was called inactive in [10], in experiment [11], in experiment [18], in experiment [19], in experiment [13] and in [14]. The outcome in [20] was inactive.
For the molecule `COc1cc([N+](=O)[O-])ccc1N`, the Potency result in [1] and in [6] was “inactive” in each case. In addition, the molecule was called inactive in [16], in experiment [7], in [8], in [17], in experiment [9] and in [10]. The molecule was called inactive in experiment [11], in experiment [18], in experiment [19], in experiment [13] and in experiment [14].

For the origin of these results see PubChem BioAssay (Tox21).
